# Source: PubChem BioAssay (NCATS)
# The source made the active and inactive calls. Calls follow the shape of the dose curve; as a rule, active = well fitted inhibition curve with a large enough effect; inconclusive = small, poorly fitted or top-dose-only effect; inactive = flat fitted curve, though single readings scatter.
# Target: DNA dC->dU-editing enzyme APOBEC-3G (Homo sapiens) (UniProt Q9HC16)
# Test: qHTS for inhibitors of Vif-A3G interactions: Validation (AID 588379); also: 0% is about no effect
# Settings: Vif-A3G protein interaction assay; series mostly up to 46.1 µM; activity change, negative = inhibition: at the top concentration
# Excerpt: The recent discovery and characterization of host restriction factors, which provide a potent defense to invading retroviruses, has provided new targets for antiviral drug development. APOBEC3G (A3G) and APOBEC3F (A3F) are potent cytidine deaminases that block HIV-1 replication; HIV-1 expresses the Vif protein, which counteracts A3G and A3F by binding to them and inducing their proteasomal degradation.
# The Vif-A3G and Vif-A3F interactions provide two potential targets for development of small molecules which can interfere with the ability of Vif to degrade A3G or A3F. […] To identify inhibitors that can interfere with Vif mediated degradation of A3G and A3F, we have developed Hela cell lines that stably express A3G or A3F tagged with eYFP at the C-terminal end (A3G-eYFP or A3F-eYFP, respectively) and Vif. In the absence of an inhibitor, Vif induces degradation of A3G-eYFP and A3F-eYFP, and the cells are not fluorescent. In the presence of an inhibitor, it is expected that Vif will be unable to degrade A3G-eYFP and/or A3F-eYFP, resulting in an increase in yellow fluorescence. In this assays Vif A3G was screened against the Molecular Library Small Molecile Repository (MLSMR).
# NIH Chemical Genomics Center [NCGC]
# NIH Molecular Libraries Probe Centers Network [MLPCN]
# Assay Submitter (PI): Vinay Pathak, National Cancer Institute
# 5 uL of 700 cells/well of A3G-YFP cells are dispensed into black, clear bottom plates. The plates are incubated overnight at 37 deg C. 23 nL of compounds are added by pintool. The plates are incubated overnight at 37 deg C and then read on the TTP Acumen (Ex 488/ Em 500-530).
# Sequence of DNA dC->dU-editing enzyme APOBEC-3G (Homo sapiens) (Q9HC16 whole entry, looked up): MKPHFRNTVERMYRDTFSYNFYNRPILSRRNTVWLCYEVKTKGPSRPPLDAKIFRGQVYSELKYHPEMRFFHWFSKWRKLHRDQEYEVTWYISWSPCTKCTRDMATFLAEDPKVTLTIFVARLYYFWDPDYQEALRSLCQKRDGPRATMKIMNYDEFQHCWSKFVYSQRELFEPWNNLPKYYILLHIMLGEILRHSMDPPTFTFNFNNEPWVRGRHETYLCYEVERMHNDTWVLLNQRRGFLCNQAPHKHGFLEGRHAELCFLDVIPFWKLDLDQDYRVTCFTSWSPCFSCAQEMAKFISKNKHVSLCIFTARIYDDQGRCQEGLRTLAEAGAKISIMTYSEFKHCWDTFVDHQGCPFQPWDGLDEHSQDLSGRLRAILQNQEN
row,Compound,"activity change, negative = inhibition"
1,C[C@]12CCC3C(CC[C@]4(O)C[C@@H](O)CC[C@]34C=O)[C@@]1(O)CC[C@@H]2C1=CC(=O)OC1 (stereo partly specified),-3.44% (inactive)
2,c1cc2c(cc1[C@H]1OC[C@@H]3[C@H]1CO[C@H]3c1ccc3c(c1)OCO3)OCO2,-2.68% (inactive)
3,CC[C@]1(O)C(=O)OCc2c1cc1n(c2=O)Cc2cc3ccccc3nc2-1,-1.01% (inactive)
4,COc1cc2c(cc1O)-c1c(O)c(OC)cc3c1[C@H](C2)N(C)CC3,-13.1% (inactive)
5,CN(C)C1C(=O)C(C(N)=O)=C(O)[C@@]2(O)C(=O)C3=C(O)c4c(O)cccc4[C@@](C)(O)C3[C@H](O)C12 (stereo partly specified),0.0158% (inactive)
6,CN(C)C1C(=O)C(C(N)=O)=C(O)[C@@]2(O)C(=O)C3=C(O)c4c(O)cccc4[C@@](C)(O)C3C[C@@H]12 (stereo partly specified),-0.512% (inactive)
7,c1cc2cc(c1)C[n+]1ccc(c3ccccc31)NCc1ccc(cc1)CNc1cc[n+](c3ccccc13)C2,0.224% (inactive)
8,CC1CCC2C(C)C(=O)OC3OC4(C)CCC1C32OO4 (stereo unspecified),-1.21% (inactive)
9,C/C=C1/C[C@@H](C)[C@](O)(CO)C(=O)OCC2=CCN3CC[C@@H](OC1=O)C23 (stereo partly specified),-1.07% (inactive)
10,COC1=C[C@H]2[C@H]3Cc4ccc(OC)c(O)c4[C@@]2(CCN3C)CC1=O,-2.77% (inactive)
11,COC(C)C(O)(C(=O)OC1=CCN2CC[C@H](O)[C@H]12)C(C)C (stereo partly specified),-2.04% (inactive)
12,COC[C@H]1OC(=O)c2coc3c2[C@@]1(C)C1=C(C3=O)[C@H]2CCC(=O)[C@@]2(C)C[C@H]1OC(C)=O,-1.49% (inactive)
13,C[C@@H](Cc1cccc(C(F)(F)F)c1)NCCCc1ccccc1,-5.05% (inactive)
14,Oc1cc2c(cc1O)[C@H]1c3ccccc3CN[C@H]1CC2,-1.05% (inactive)
15,CC1=CC(=O)c2c(O)cccc2C1=O,-1.58% (inactive)
16,O=CN1CC2CC(C1)c1cccc(=O)n1C2 (stereo unspecified),-0.435% (inactive)

row,Compound,"activity change, negative = inhibition"
1,COc1ccc(CC2c3cc(OC)c(OC)cc3CCN2C)cc1OC (stereo unspecified),-4.35% (inactive)
2,C[C@]12[C@H](O)CC3C(CC[C@@H]4C[C@@H](O)CC[C@]34C)[C@@]1(O)CC[C@@H]2C1=CC(=O)OC1 (stereo partly specified),-7.69% (inactive)
3,COc1cc2c(cc1OC)-c1c(O)c(OC)cc3c1[C@H](C2)N(C)CC3,-1.83% (inactive)
4,CC1=CC(=O)C2=C(C)C[C@H](O)[C@H]3[C@H](C)C(=O)O[C@@H]3C12 (stereo partly specified),-1.29% (inactive)
5,O=c1cccc2n1CC1CC2CN2CCCC[C@H]12 (stereo partly specified),-0.66% (inactive)
6,COc1cc2c(cc1OC)-c1c(OC)c(OC)c(C=O)c3c1[C@H](C2)N(C)CC3,-7.91% (inactive)
7,CN(CCc1ccc(Cl)c(Cl)c1)[C@H]1CCCC[C@H]1N1CCCC1,-2.88% (inactive)
8,COc1cc2c(cc1OC)-c1c(OC)c(OC)c(CO)c3c1C(C2)N(C)CC3 (stereo unspecified),0.0585% (inactive)
9,CC(C)[C@]1(NC(=O)[C@@H]2C=C3c4cccc5[nH]cc(c45)C[C@H]3N(C)C2)O[C@@]2(O)C3CCCN3C(=O)[C@H](Cc3ccccc3)N2C1=O (stereo partly specified),-17.1% (inactive)
10,CN1Cc2c(ccc3c2OCO3)C2C(O)Cc3cc4c(cc3C21)OCO4 (stereo unspecified),-12.4% (inactive)
11,CC1CC[C@@]2(OC1)O[C@@H]1[C@@H](O)[C@H]3C4CC[C@H]5C[C@@H](O[C@@H]6O[C@H](CO)[C@H](O[C@@H]7O[C@H](CO)[C@@H](O)[C@H](O[C@@H]8OC[C@@H](O)[C@H](O)[C@H]8O)[C@H]7O[C@@H]7O[C@H](CO)[C@@H](O)[C@H](O[C@@H]8O[C@H](CO)[C@@H](O)[C@H](O)[C@H]8O)[C@H]7O)[C@H](O)[C@H]6O)[C@H](O)C[C@]5(C)C4CC[C@]3(C)[C@H]1[C@@H]2C (stereo partly specified),3.81% (inactive)
12,COc1ccc2c(c1OC)C(=O)O[C@@H]2C1c2cc3c(cc2CCN1C)OCO3 (stereo partly specified),-2.67% (inactive)
13,CN1C[C@@H](CO)C=C2c3cccc4[nH]cc(c34)CC21 (stereo partly specified),-0.0232% (inactive)
14,CC1(C)S[C@H]2[C@@H](N)C(=O)N2[C@H]1C(=O)O,3.52% (inactive)
15,COc1ccc(CC2NCC(O)C2OC(C)=O)cc1 (stereo unspecified),0.578% (inactive)
